Compound activity (PubChem)
An excerpt weighted towards active compounds, which were near 4.4% of everything screened.
tim10-1 inh = growth inhibitors of tim10-1 mutant yeast | inhibition, % at 20 µM | hit rate 2.2% among 330,000 | S. cerevisiae tim10-1 ts strain growth, BacTiter-Glo, 24 h;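 active = inhibition of at least 40%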;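 note: mutant grown at 25 °C; 0% = DMSO wells with yeast and 100% = wells holding no yeast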
Mot1-301 SUMO = SUMOylation pathway inhibition by Mot1-301 growth rescue | S. cerevisiae Mot1-301 growth rescue, ATP luminescence, 38.5C; percent above DMSO median, 100 means doubled | hit rate 1% among 320,000 | growth rescue, % at 18.8 µM | AID 2716;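 active = every valid replicate shows activation above 250% relative to neutral control wells; inactive = the rest, any valid replicate at or below 250%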;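 note: OY570 slx delta 5 strain wells were the positive control but not used for scaling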
TIM10 inh = TIM10 yeast growth inhibition; S. cerevisiae TIM10 strain growth, BacTiter-Glo luminescence, 24 h; inhibition, % at 10 µM; hit rate 1.4% among 330,000;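 active = inhibition of 40% or more at the single tested concentration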;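 note: wild-type TIM10 isogenic control strain grown at permissive 25 °C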
PfHsp90 yeast 2 = inhibits growth of yeast expressing Plasmodium falciparum Hsp90; S. cerevisiae expressing PfHsp90, BacTiter-Glo ATP, 48 h; yeast lacking PDR1 and PDR3 efflux regulators; inhibition, % at 9.4 µM; hit rate 0.32% among 310,000; AID 504621;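 active = every replicate shows inhibition above about 80%, whatever the replicate mean, limit read from the data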;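 note: 0% = DMSO neutral controls and 100% = 20 µM radicicol positive controls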
tim23-1 inh = inhibits growth of tim23-1 mutant yeast; S. cerevisiae tim23-1 growth, BacTiter-Glo luminescence, 24 h; inhibition, % at 20 µM; hit rate 1.3% among 330,000;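 active = growth inhibition of the mutant yeast at or above 50%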;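 note: temperature-sensitive mutant grown at 25 °C; plate controls were DMSO-treated mutant yeast for no effect and medium wells lacking yeast for full effect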
TIM10 conf = TIM10 yeast growth inhibition, confirmed; shares compounds with TIM10 inh; S. cerevisiae tim10 strain growth, BacTiter-Glo luminescence, 24 h; hit rate 63% among 4,600; AID 463215; inhibition, % at 10 µM;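 active = inhibition of yeast growth at or above a set limit in either of two replicates at 10 µM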;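 note: this counterscreen used the strain with wild-type TIM10; 0% = yeast with DMSO and 100% = medium wells lacking yeast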
The depositor's hits bear a star; . = no result given.

SMILES | tim10-1 inh | Mot1-301 SUMO | TIM10 inh | PfHsp90 yeast 2 | tim23-1 inh | TIM10 conf
CN(c1ccccc1)c1nc(N)c([N+](=O)[O-])c(N2CCCCCC2)n1 | 24 | 4 | 45* | -1 | 41 | 17
CC(=O)c1cc(C#N)c(Oc2cccc(C(F)(F)F)c2)nc1C | -32 | -25 | -38 | -7 | -8 | .
COc1cc(OC)cc(C(=O)NC(C(=O)NNC(=O)CN(C)S(=O)(=O)c2ccc(C)cc2)C(C)C)c1 (stereo unspecified) | . | . | . | -3 | . | .
Clc1cc(-c2ccccc2)nc(-c2ccccc2)n1 | 24 | -3 | 20 | 6 | 26 | .
CCCCCCCc1n[nH]c(=S)n1Cc1ccccc1 | 20 | -12 | 15 | -33 | 40 | .
CC(CC(=O)Nc1ccc(Cl)c([N+](=O)[O-])c1)c1ccccc1 (stereo unspecified) | 38 | 3 | 42* | -12 | 35 | -14
O=C(O)[C@@H]1CCCN1C(=O)CCc1c[nH]c2ccccc12 | 1 | -3 | 2 | 1 | 6 | .
Cc1ccc(/C=C/C(=O)NC(=S)Nc2ccc(S(=O)(=O)Nc3cc(C)on3)cc2)cc1 | -15 | -13 | 8 | -8 | -11 | .
CCOc1ccc(-c2nc(CN3CCCC(C(=O)N4CCOCC4)C3)c(C)o2)cc1 (stereo unspecified) | -6 | 9 | 12 | -4 | -4 | .
O=C(CCS(=O)(=O)c1ccccc1)N(CCCN1CCOCC1)c1nc2ccc(F)cc2s1 | 30 | 22 | 56* | -4 | 35 | 65*
Nc1ncnc2c1ncn2[C@@H]1O[C@H](COS(=O)(=O)O)[C@@H](O)[C@H]1O | 0 | 42 | 3 | -17 | 0 | .
Cc1cccc(-n2c(C)n[nH]c2=S)c1 | 17 | -2 | 14 | -7 | 21 | .
Cn1c2ccc(Br)cc2c2nnc(SCC(=O)O)nc21 | 31 | -7 | 60* | -15 | 28 | 75*
O=C(O)c1ccc(N=Nc2c(O)[nH]c3ccccc23)cc1 | 19 | -15 | 14 | 4 | 21 | .
CC[C@@H](C)[C@H](NC(=O)OCc1ccccc1)c1nnc([C@@H](NC(=O)OCc2ccccc2)[C@@H](C)CC)o1 | 13 | 6 | 2 | 22 | 18 | .
COc1cc(C(=S)N2CCOCC2)ccc1OC(=O)c1ccc([N+](=O)[O-])cc1[N+](=O)[O-] | 18 | 12 | 44* | -11 | 13 | 37*
COc1cc(C(C[N+](=O)[O-])c2c(N)n(C)c(=O)n(C)c2=O)ccc1O (stereo unspecified) | -4 | -41 | 28 | -6 | 48 | .
Cc1cccc(NC(=S)N/N=C(\c2ccccc2)C(C)C)c1 | 39 | 43 | 54* | -9 | 40 | 40*
COc1cc2cc(/C=C/C(=O)c3ccco3)c(Cl)nc2cc1OC | 36 | -11 | 36 | -31 | 49 | .
Cc1nc2ccc(NS(=O)(=O)c3ccc(F)cc3)cc2s1 | 3 | -8 | 60* | 0 | 9 | 0
C[C@H](CO)N1C[C@H](C)[C@@H](CN(C)Cc2ccc(C(=O)O)cc2)Oc2ccc(NS(=O)(=O)c3cn(C)cn3)cc2C1=O | -20 | -20 | -1 | 9 | -7 | .
CCC(C)(C)C1CCc2[nH]nc(C(=O)N/N=C(\C)c3ccco3)c2C1 (stereo unspecified) | 31 | 8 | 45* | -5 | 47 | 25
Cc1ccc(C23CC4CC(CC(C(=O)NC(C)C)(C4)C2)C3)cc1 | 19 | -13 | 44* | -5 | 40 | 30
O=C(Nc1ccc2oc(-c3ccncc3)nc2c1)c1ccccc1 | 1 | 3 | 45* | -2 | 9 | -3
CC(=O)Cc1nsc(NC(=O)c2ccc(COc3ccccc3C)o2)n1 | 20 | 2 | 0 | -6 | 25 | .
SMILES | tim10-1 inh | Mot1-301 SUMO | TIM10 inh | PfHsp90 yeast 2 | tim23-1 inh | TIM10 conf
CCN1CC(C)(C)N(C(=O)c2ccccc2)CC1(C)C | . | . | . | -19 | . | .
Cc1cc(C)nc(SCC(=O)c2ccc(F)cc2)n1 | 1 | -12 | 12 | -13 | 19 | .
CC(C)(C)NC(=O)NC(=O)CN1CCN(c2cccc(Cl)c2)CC1 | 11 | -18 | 0 | 10 | 11 | .
CCN(CC)C(=O)c1cccc2c1C(=O)c1ccccc1-2 | 30 | 22 | 10 | 24 | 17 | .
COCCCNC(=S)N/N=C/c1ccc2ccccc2c1 | 16 | -7 | 41* | -12 | 35 | 37*
O=C(Nc1cccc(-c2csc(-c3ccccc3)n2)c1)c1cccs1 | 18 | 0 | 41* | -6 | 31 | 32*
CC(C)Cc1cc(C(=O)N2CCC(N3CCC(C(=O)NC4CC4)CC3)CC2)n[nH]1 | -2 | 16 | -5 | -5 | 4 | .
Cc1ccc(S(=O)(=O)NC(=O)Nc2cccc(S(=O)(=O)N(C)C)c2)cc1 | 14 | 17 | 2 | -2 | 10 | .
COc1ccccc1N(C)S(=O)(=O)c1ccc(C(=O)NCCc2ccc(F)cc2)cc1 | 29 | 54 | 46* | -21 | 39 | 51*
OCCNc1nc(Nc2ccc(Br)cc2)nc2ccccc12 | 21 | -4 | 43* | . | 13 | 22
CC(C)N(Cc1nc(-c2ccccc2)no1)C(=O)C(Cl)(Cl)Cl | 24 | 93 | 41* | . | 32 | 27
OCC1(CO)COC(c2ccccc2)=N1 | 1 | . | 15 | -2 | 3 | .
CCOC(=O)N/N=C/c1ccccc1OCc1ccc(Cl)cc1 | 32 | 7 | 44* | -7 | 47 | 33*
CC(OC(=O)c1ccc([N+](=O)[O-])s1)C(=O)Nc1ncc(Cl)cc1Cl (stereo unspecified) | 24 | . | 44* | -3 | 23 | 2
CN(C)c1ccc(/C=C/c2ccc3ccccc3n2)cc1 | . | -39 | . | 44 | . | .
C=C(C)Cc1c(C)c(C#N)c2nc3ccccc3n2c1NCCCN(C)C | 10 | -3 | -4 | . | 8 | .
C#CCSc1nnnn1-c1cccc(Cl)c1 | 4 | -12 | 49* | 8 | 19 | -23
COc1ccc(NC(=O)c2ccccc2C)cc1 | -1 | -2 | 85* | 32 | 3 | 10
CCOC(=O)C1=C(C)N(CCCC(=O)O)C(=O)NC1c1ccccc1OS(=O)(=O)c1ccccc1[N+](=O)[O-] (stereo unspecified) | -18 | 6 | 97* | -6 | -4 | -11
CC(c1ccc(F)cc1)n1c(-c2ccc3ccccc3n2)n[nH]c1=S (stereo unspecified) | 6 | 128 | 46* | -48 | 49 | 23
N/C(=N\OC(=O)c1ccc(Cl)cc1)c1ccccn1 | 37 | 85 | 62* | . | 48 | 47*
O=C(Nc1ccc(Cc2ccncc2)cc1)c1ccc(Br)o1 | 6 | 6 | 44* | -5 | 34 | 36*
O=C(c1ccccc1Cl)N1CCN(Cc2ccc3c(c2)OCO3)CC1 | -15 | 3 | -2 | -4 | 0 | .
CCN(CC)c1ccc(S(=O)(=O)N2CCOCC2)cc1NC(=O)COC(=O)/C=C/c1ccc(C)o1 | 19 | 66 | 12 | -39 | 27 | .
